Screening results from PubChem BioAssay.
In the library only some 5.3% were active in any assay of this set; here they are far more common.
HPGD inh – qHTS Assay for Inhibitors of HPGD (15-Hydroxyprostaglandin Dehydrogenase); 15-hydroxyprostaglandin dehydrogenase [NAD(+)] (Homo sapiens), P15428; purified HPGD, NADH fluorescence kinetic, PGE2 substrate; Potency, µM, usual class: inhibitors; hit rate 4.3% among 150,000; AID 894, 2007; active = well fitted inhibition curve with a large enough effect, not every such curve was filed as active; inconclusive = small, poorly fitted or top-dose-only effect, or another doubt; inactive = no such curve, though single readings can be large or run the other way
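20 nM HPGD preincubated 15 min at room temperature with compound in 50 mM Tris-HCl pH 8, 0.01% Tween 20. Started with 1 mM NAD+ and 30 uM prostaglandin E2; NADH fluorescence (360/450 nm) read 5 times over 30-s intervals, last minus first.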
PNC assembly inh – High Content Assay for Compounds that inhibit the Assembly of the Perinucleolar Compartment | PC3M PTB-GFP, PNC prevalence imaging, 16 h; hits give low values | activity change (PNC), negative = inhibition, % at 10 µM | hit rate 3.1% among 140,000 | AID 2417, 2010;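 active = readout at or below -70, meaning at least 70% loss of cells showing the perinucleolar compartment, a nuclear body marking cancer cells; inconclusive = readout between -30 and a set limit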
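Read-out is percentage of cells bearing a perinucleolar compartment, from automated 20x imaging of fixed, Hoechst-stained PC3M PTB-GFP cells. Cells were seeded 4 h, then exposed 16 h to compound (23 nl of library stock) in duplicate plates.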
IMPase cell inh – qHTS Assay for Identifying the Cell-Membrane Permeable IMPase Inhibitors; CHO-M1 cells, IP1 accumulation, HTRF TR-FRET ratio; Inositol monophosphatase 1 (Rattus norvegicus), P97697; inhibition (IP1 accumulation), % at 46.1 µM; 120,000 tested, under 10 active; active = well fitted curve in the direction sought with a large enough effect in the signal ratio, not every such curve was filed as active; inconclusive = small, poorly fitted or top-dose-only effect, or a change in a side signal; inactive = no such curve, though single readings can be large or run the other way; the % refers to the signal ratio;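 also: cells stimulated with carbachol in lithium chloride buffer; higher means more IMPase inhibition seen as more IP1 and lower FRET ratio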
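CHO-M1 cells (CHO stably expressing M1 receptor), compound up to 46 uM final, stimulated with carbachol (50 uM as added) in buffer with 50mM LiCl, pH 7.4, 30 min at 37C. Cytosolic IP1 read by TR-FRET; AC50 from Hill fits.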
IMPase Li inh – qHTS Assay for Identifying the Cell-Membrane Permeable IMPase Inhibitors: Potentiation with Lithium; CHO-M1 cells, IP1 TR-FRET (IP-One), carbachol + lithium; Potency, µM (doses to about 59.4 µM), most hits filed as inhibitors; hit rate 0.35% among 210,000; AID 1457, 2008;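 also: IP1 builds up when IMPase is blocked and the TR-FRET signal falls; nearly all actives have a fitted effect of over 50% in size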
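Readout is a homogeneous TR-FRET IP1 immunoassay (Ex 320, Em 665 and 620), where raised cytosolic IP1 lowers signal. Cells were CHO-M1 treated 30 min at 37C with test compounds plus a little lithium; AC50 values came from Hill-equation fitting.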
15-hLO-2 inh – qHTS Assay for Inhibitors of 15-hLO-2 (15-human lipoxygenase 2); Polyunsaturated fatty acid lipoxygenase ALOX15B (Homo sapiens), O15296; purified 15hLO-2, xylenol orange hydroperoxide absorbance; Potency, µM (highest dose often 57.1 µM), usual class: inhibitors; hit rate 0.56% among 110,000; AID 881, 2007; also: nearly all actives have a fitted effect of over 60% in size
Target sequence (O15296 whole entry, looked up): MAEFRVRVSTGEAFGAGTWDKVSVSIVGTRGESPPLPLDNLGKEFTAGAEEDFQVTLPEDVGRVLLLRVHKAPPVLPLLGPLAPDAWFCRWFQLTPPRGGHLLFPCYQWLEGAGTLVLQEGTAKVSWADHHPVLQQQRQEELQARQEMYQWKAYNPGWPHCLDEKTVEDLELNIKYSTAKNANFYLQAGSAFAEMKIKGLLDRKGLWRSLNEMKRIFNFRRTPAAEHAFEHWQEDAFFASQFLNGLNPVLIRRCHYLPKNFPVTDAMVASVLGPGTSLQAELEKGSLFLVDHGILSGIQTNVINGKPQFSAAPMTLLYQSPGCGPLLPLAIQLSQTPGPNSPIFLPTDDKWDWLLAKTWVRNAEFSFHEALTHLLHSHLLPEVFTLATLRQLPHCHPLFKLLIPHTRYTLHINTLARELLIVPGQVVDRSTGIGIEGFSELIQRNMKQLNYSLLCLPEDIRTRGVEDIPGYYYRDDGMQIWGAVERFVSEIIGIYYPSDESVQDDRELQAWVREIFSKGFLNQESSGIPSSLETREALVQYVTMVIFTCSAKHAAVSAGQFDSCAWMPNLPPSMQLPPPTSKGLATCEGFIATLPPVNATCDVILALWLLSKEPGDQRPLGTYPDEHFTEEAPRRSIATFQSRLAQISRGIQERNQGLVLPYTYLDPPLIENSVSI
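Enzyme 50 nM, AA 45 uM, 25 mM Hepes pH 7.5 + 0.01% Triton X-100; cpd preinc 15 min RT, rxn 90 min RT; stop/detect with 200 uM XO + 300 uM Fe(II) in 50 mM H2SO4, 30 min; A573/A405.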
ALOX12 inhib – qHTS Assay for Inhibitors of 12-hLO (12-human lipoxygenase). purified 12-hLO, xylenol orange hydroperoxide absorbance. AID 1452, 2008. Potency, µM (titrated, usually from 57.1 µM), usual class: inhibitors. hit rate 0.12% among 150,000. Polyunsaturated fatty acid lipoxygenase ALOX12 (Homo sapiens), P18054; also: nearly all actives have a fitted effect of over 55% in size
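Hydroperoxide output read as Fe(III)-xylenol orange absorbance, 573-to-405 nm ratio, after 30 min reaction with 40 uM arachidonic acid. Enzyme: 150 nM purified human 12hLO, 15 min compound preincubation; 25 mM Hepes pH 7.0, room temperature.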
Hits are given with their value; – = inactive; ? = inconclusive; · = no result given; [ ] = dose if it differs, or a comment. Unless noted, calls follow the shape of the dose curve; as a rule, active = well fitted curve in the direction sought with a large enough effect; inconclusive = small, poorly fitted or top-dose-only effect, or another doubt; inactive = no such curve, though single readings can be large; an effect the other way counts as inactive or inconclusive.

SMILES	HPGD inh	PNC assembly inh	IMPase cell inh	IMPase Li inh	15-hLO-2 inh	ALOX12 inhib
COc1c(O)ccc(C2NC(=O)NC(C)=C2C(=O)Nc2ccccc2C)c1[N+](=O)[O-] (configuration not stated)	·	·	·	–	·	·
O=C1NN(c2ccc(Cl)c(Cl)c2)C(=O)/C1=C/c1cccc(OC(=O)c2cccs2)c1	10µM	–	–	–	10µM	?
O=C(Nc1ccccc1)N1CC[C@@]2(CCCN(C(=O)c3cnccn3)C2)C1	–	·	·	–	–	–
COC(=O)Nc1nc(C)c(C(=O)c2ccccc2)s1	–	?	–	–	–	–
CN(C)/C=N/c1sc2c(c1C#N)CCC2	25µM	–	–	–	–	–
O=S(=O)(NCC1CCCO1)c1ccc(S(=O)(=O)N2CCc3ccccc3C2)cc1 (configuration not stated)	–	-107	–[1.84 µM]	–	–[11.4 µM]	–
CCOc1ccc2cc(C#N)c(SCC(=O)NC(C)CC)nc2c1 (configuration not stated)	–	–	?	3.5µM	–	–
C=C(C(=O)C(C)(C)O)C(O)c1ccc([N+](=O)[O-])cc1 (configuration not stated)	25µM	·	·	–	·	·
CC(C)=CCc1c2c(c3occ(-c4ccc(O)c(O)c4)c(=O)c3c1O)C=CC(C)(C)O2	–	·	·	–	–[11.4 µM]	–[11.4 µM]
Cc1ccc(SCCC(=O)N2CCCC2)cc1	14µM	?	–	–	–	–
O=C1C(=Cc2ccc(Br)o2)C(=O)c2ccccc21	31.6µM	?	–	–	·	–
O=c1[nH]c(C(F)(F)F)nc2c1nnn2Cc1ccccc1F	17.8µM	–	–	–	–	–
CC(=O)c1sc(NC(=O)COc2ccc(Cl)cc2Cl)nc1C	·	·	·	10µM	·	·
NCCn1c(-c2ccccc2)cc(C(=O)O)c1-c1ccccc1F	–	-81	·	–	·	–
CCOC(=O)c1cc(C#N)c(N2CCN(c3ccc(OC)cc3)CC2)[nH]c1=O	·	·	·	–	·	·
O=C(Nc1cnn(Cc2ccc(F)cc2)c1)c1cc(-c2cccs2)on1	–	?	–	–	–	–
CCc1nnc(N2C(=N)SCC2=O)s1	·	·	·	–	·	·
CC(=O)SC(C)CC(=O)NCc1ccccc1 (configuration not stated)	28µM	–	–	–	–	–
Cc1ccc2cc3cc(C(=O)NCCC(C)C)oc3nc2c1	?	?	–	–	–	–
CCOC(=O)CCCCC(=O)c1[nH]c(=O)[nH]c1CSc1nnc2c3ccccc3n(C(C)C)c2n1	?	–	·	–	·	–
O=C(O)c1ccccc1Nc1ccccc1C(=O)O	–	?	–	–	–	–
O=C1NCCCC2c3c(cc(Br)c(O)c3Br)OC12N1CCCCC1 (configuration not stated)	13µM	–	–	–	–	–
Cc1cccc(NC(=O)CCSc2ccccn2)c1	14.1µM	–	·	–	·	–
Cc1ccccc1NC(=O)N1CCN(S(=O)(=O)c2ccccc2)CC1	·	·	·	–	·	·
CCCc1ccc(OCc2nc(-c3ccc(NC(=O)c4cccs4)cc3)no2)cc1	?	-91	·	–	·	–
SMILES	HPGD inh	PNC assembly inh	IMPase cell inh	IMPase Li inh	15-hLO-2 inh	ALOX12 inhib
CCn1c(SCC(=O)c2ccc(NS(=O)(=O)c3ccccc3)cc2)nnc1-c1cccs1	22.4µM	–	–	–	–	–
CCc1ccc(S(=O)(=O)Nc2cc(SCC(=O)O)c(O)c3ccccc23)cc1	·	·	·	–	·	·
O=C(NCC1CCCO1)c1cccc(Br)c1 (configuration not stated)	25.1µM	–	–	–	–	–
COc1cc(OC)c(C2=NOC(C(=O)N3CCCc4ccccc43)C2)cc1Cl (configuration not stated)	?	–	–	–	–	–
Cc1ccccc1CNC(=O)Cc1cccs1	·	·	·	–	·	·
COc1cc2c(C)c3c4c(cc(OC)c(OC)c4c2cc1OC)CCN3C	?	·	–	–	–	–
NC(=O)C1c2ccccc2CSc2ccccc21 (configuration not stated)	–	–	–	–	–	–
O=C(O)c1ccccc1Nc1ccc([N+](=O)[O-])cc1	–	-86.9	·	–	·	–
N#Cc1ccc(NC(=O)N2CCC(c3nc4c(nnn4Cc4cccc(Cl)c4)c(=O)[nH]3)CC2)cc1	14µM	–	–	–	–	–
CCC(=O)Nc1nc(C)c(C(=O)N2CCCCC2)s1	8.9µM	–	–	–	–	–
Cc1ccc(NC(=S)NC2CCN(Cc3ccccc3)CC2)cc1	–	-119	·	–	·	–
COc1ccc2c(c1OC)C(=O)N1c3ccccc3N=C(c3ccc([N+](=O)[O-])cc3)CC21 (configuration not stated)	35µM	–	–	–	·	–
CNCc1ccccc1Sc1cc(O)ccc1O	8.9µM	–	·	–	·	–
O=C(Cn1cnc2c(nnn2Cc2ccccc2F)c1=O)NCc1ccco1	32µM	–	–	–	–	–
N#Cc1ccc(CSc2nnc(-c3cccs3)n2-c2ccccc2)cc1	–	?	–	–	–	–
OCc1ccccc1N=c1ssnc1Cl	6.31µM	–	–	–	?	–
c1ccc2oc(-c3ccc(Nc4nc(N5CCCC5)nc(N5CCOCC5)n4)cc3)nc2c1	·	·	·	–	·	·
CC(=O)CSc1nnc(Cc2ccc3c(c2)OCO3)o1	–	-100	–	–	·	–
CCc1nc(N[C@@H](Cc2c[nH]c3ccccc23)C(=O)O)c2oc3ccccc3c2n1	–	–	–	–	–	–
O=C(O)CNC(=O)C1COc2ccccc2O1 (configuration not stated)	–	–	–	–	–	–
Cc1ccc(SCc2ccc(C(=O)N3CCCC3)cc2)cc1	·	·	·	–	·	·
O=c1c(-c2ccc(O)cc2)coc2cc(O)cc(O)c12	25µM	·	–	–	–[0.0915 µM]	–[0.00818 µM]
COC(=O)c1cn(NC(=O)C2COc3ccccc3O2)c(=O)c2ccccc12 (configuration not stated)	–	–	–	11.2µM	–	–
CC1CCCC(C)N1CC(O)COc1c(F)cc(Br)cc1F (configuration not stated)	·	·	·	–	·	·
